# Laboratory results as given in PubChem BioAssay.
# Calls of active or inactive are those of the source. No rule for the calls is given here.
# Biological target: Pantothenate synthetase (Mycobacterium tuberculosis (strain ATCC 25618 / H37Rv)) (UniProt P9WIL5)
# Assay: Coupled enzyme confirmation of inhibitors against recombinant Mtb PanC (AID 375);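 also: 0% = full reaction with vehicle and 100% = no enzyme background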
# Conditions: coupled enzyme assay; at 10 µM, hits give high values
# Pantothenate synthetase (Mycobacterium tuberculosis (strain ATCC 25618 / H37Rv)), sequence (P9WIL5 whole entry, looked up): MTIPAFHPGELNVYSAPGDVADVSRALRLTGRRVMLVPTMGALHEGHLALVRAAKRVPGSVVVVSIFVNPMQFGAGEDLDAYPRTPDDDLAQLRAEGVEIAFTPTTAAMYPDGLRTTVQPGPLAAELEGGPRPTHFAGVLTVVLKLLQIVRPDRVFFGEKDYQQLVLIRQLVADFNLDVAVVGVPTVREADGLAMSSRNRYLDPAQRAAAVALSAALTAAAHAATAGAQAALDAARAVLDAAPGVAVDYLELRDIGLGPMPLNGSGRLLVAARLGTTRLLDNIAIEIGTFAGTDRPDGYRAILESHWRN
row,Compound,inhibition
1,Cc1ccc(Cn2nnc3c(=O)n(CC(=O)NCC4CCCO4)cnc32)cc1 (configuration not stated),0% (inactive)
2,Cc1nnc(SCc2cc(=O)[nH]c(N3CCCCC3)n2)s1,1% (inactive)
3,Cc1ccc(C)c(-c2nc3ccc(N)cc3[nH]2)c1,0% (inactive)
4,CCOC(=O)C1CCN(C(=O)CCCCn2c(=O)[nH]c3ccccc3c2=O)CC1,2% (inactive)
5,COc1cc(CC(=O)NCc2ccc3c(c2)OCO3)cc(OC)c1OC,1% (inactive)
6,O=C1CCC(=O)N1OCCCOc1ccc(Br)cc1Cl,0% (inactive)
7,Cc1nn(-c2ccc(F)cc2)c2sc(C(=O)O)cc12,0% (inactive)
8,Cc1cc2nc(-c3ccco3)cc(C(F)(F)F)n2n1,0% (inactive)
9,O=C(c1ccccc1Cl)N1CCc2ccccc2C1,0% (inactive)
10,CC(=O)OC(C(=O)NCc1ccco1)c1cccnc1 (configuration not stated),0% (inactive)
11,Cc1cc(O)c(C2(C(F)(F)F)NCCNC2=O)cc1C (configuration not stated),5% (inactive)
12,CCOC(=O)C1CCN(CC(=O)Nc2c(C(=O)OC)[nH]c3ccc(Cl)cc23)CC1,5% (inactive)
13,C=CCn1c(COc2ccc(Cl)cc2)nnc1SCC(=O)N1CC(=O)Nc2ccccc21,0% (inactive)
14,Cc1ccc(S(=O)(=O)CCc2nnc(NC(=O)c3cnccn3)s2)cc1,8% (inactive)
15,Cc1c(NC(=O)c2nn(C)c(=O)c3ccccc23)c(=O)n(-c2ccccc2)n1C,0% (inactive)
16,c1ccc(-c2nc3cnccn3c2Nc2ccc3c(c2)OCCO3)cc1,0% (inactive)
17,CN(Cc1ccccc1)Cc1nc2c(c(=O)n(C)c(=O)n2C)n1Cc1ccc(Cl)cc1,0% (inactive)
